High-throughput results deposited in PubChem BioAssay by National Center for Advancing Translational Sciences (NCATS).
TGFb SMAD3 inh: inhibitors of TGF-b signaling; Potency, µM (highest dose often 46.1 µM), for the others: top-dose activity, negative = inhibition, hits mostly inhibitors; HepG2 CAGA-GFP TGF-b/SMAD3 reporter, GFP fluorescence, 18 h; TGF-beta stimulated, 500 pg/mL final; 410,000 compounds, 1.2% hits; also: % is scaled to controls: 0 for no effect and ±100 for the full control effect; nearly all actives have a fitted effect of over 65% in size
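HEPG2 CAGA-GFP reporter cells (1000/well, DMEM with 1% FBS) received compounds, then recombinant TGF-beta at 500 pg/mL final for 18 hours at 37 degrees C. Per-cell GFP summed per well was normalised to unstimulated and stimulated DMSO controls before curve fitting.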
Gal4-VP16 FLuc: counter-screen for ROR gamma inhibitors: Gal4-VP16 reporter | Potency, µM (doses to about 53.6 µM), for the others: at the top dose activity, negative = inhibition, hits mostly inhibitors | 310,000 compounds, 3.5% hits | Drosophila S2 Gal4-VP16 UAS-luciferase, luminescence, 20 h;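 also: Gal4-VP16 expression switched on by copper sulfate through the metallothionein promoter; % is scaled to controls: 0 for no effect and ±100 for the full control effect; nearly all actives have a fitted effect of over 50% in size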
ATXN2 expr inh: inhibitors of ATXN2 expression; HEK-293 ATXN2-luciferase reporter, luminescence, 24 h; Potency, µM (doses to about 57 µM), for inactives: at the highest dose activity change, negative = inhibition, hits mostly inhibitors; 360,000 compounds, 0.72% hits; also: % is scaled to controls: 0 for no effect and ±100 for the full control effect; nearly all actives have a fitted effect of over 55% in size
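ATXN2-luciferase reporter cells (luciferase flanked by upstream and downstream ATXN2 gene portions) were treated 24 h at 37 °C with compounds at up to 57 uM. SteadyGlo luminescence gave expression; GF-AFC fluorescence gave viability.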
RORg inh: blocks mouse ROR gamma transcriptional activity. Drosophila S2 Gal4-RORgamma UAS-luciferase reporter, 20 h. Potency, µM (top dose mostly 53.6 µM), without a hit: at the top dose activity change, negative = inhibition, hits mostly inhibitors. 310,000 compounds, 5.4% hits. AID 2551; also: % is scaled to controls: 0 for no effect and ±100 for the full control effect; nearly all actives have a fitted effect of over 60% in size
Target sequence (P51450 whole entry, looked up, the tested form may be a part): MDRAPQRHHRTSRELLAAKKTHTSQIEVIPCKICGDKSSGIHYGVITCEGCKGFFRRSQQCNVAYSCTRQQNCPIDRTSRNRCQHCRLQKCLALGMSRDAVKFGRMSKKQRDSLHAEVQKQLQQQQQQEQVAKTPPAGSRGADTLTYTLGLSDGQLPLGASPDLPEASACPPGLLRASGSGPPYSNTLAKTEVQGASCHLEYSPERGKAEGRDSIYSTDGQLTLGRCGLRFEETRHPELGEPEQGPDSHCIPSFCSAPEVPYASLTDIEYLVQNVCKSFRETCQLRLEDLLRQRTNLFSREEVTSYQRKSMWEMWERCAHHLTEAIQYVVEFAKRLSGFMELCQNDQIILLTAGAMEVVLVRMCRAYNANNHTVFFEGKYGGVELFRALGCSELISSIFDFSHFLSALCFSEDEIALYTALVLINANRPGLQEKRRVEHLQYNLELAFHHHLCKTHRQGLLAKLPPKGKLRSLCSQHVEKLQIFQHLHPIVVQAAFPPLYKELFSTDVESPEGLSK
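Luciferase reporter read in Schneider cells carrying Gal4-RORγ (mouse) and UAS-Photinus luciferase; cells given compound 1 h before 700 uM copper sulfate induction, then incubated 20 h at ambient temperature.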
HepG2 viability: counter-screen for TGF-b inhibitors: cytotoxicity in HepG2 cells; HepG2 CAGA-GFP viability, ATP luminescence, 18 h; Potency, µM (series often up to 46.1 µM), without a hit: top-dose activity change, negative = cytotoxicity, actives largely listed as cytotoxic; 410,000 compounds, 0.76% hits; AID 588856
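HepG2 CAGA-GFP cells (1000/well, DMEM with 1% FBS) received compound, then TGF-beta at 500 pg/mL final, and were incubated 18 hours at 37 degrees C. Viability was read by CellTiter-Glo luminescence. Media-only wells were set as complete cell-killing and DMSO as no toxicity.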
S2 tox: viability counter-screen for ATXN expression inhibitors | S2 cells (HEK-293 line with an ATXN2-luciferase reporter) viability, CellTiter-Fluor protease fluorescence, 24 h | Potency, µM (highest dose often 56.7 µM), actives largely listed as cytotoxic | 400,000 compounds, 0.49% hits | AID 651635; also: nearly all actives have a fitted effect of over 40% in size
Starred values were filed as active, the others as inactive; i = inactive; ? = inconclusive; nt = no result shown; [ ] = another dose, or the depositor's remark. Hits are enriched below; roughly 6.1% of the tested compounds scored in any of these assays. Calls follow the shape of the dose curve; as a rule, active = well fitted curve in the direction sought with a large enough effect; inconclusive = small, poorly fitted or top-dose-only effect, or another doubt; inactive = no such curve, though single readings can be large; an effect the other way counts as inactive or inconclusive. Potency is read from the fitted curve at half-maximal effect.

SMILES	TGFb SMAD3 inh	Gal4-VP16 FLuc	ATXN2 expr inh	RORg inh	HepG2 viability	S2 tox
O=C(N/N=C/c1ccncc1)c1ccc(-n2cccc2)cc1	2%	-4%	4%	-6%	7%	i
COc1ccc(C(=O)Nc2nc3c(s2)Cc2c(Br)ccc(OC)c2-3)cc1OC	-6%	nt	-16%	nt	-24%	i
C#CCOCCOCCOCCNc1nc(N2CCOCC2)nc(N2CCN(C(=O)[C@H](Cc3cc4ccccc4[nH]3)n3cc([C@@H](N)CC(C)C)nn3)CC2)n1	7%	4%	5%	-25%	-13%	i
CNc1c(NC(=O)c2ccc(OC)c(OC)c2)c(=O)oc2ccccc12	1%	nt	11%	nt	-3%	?
CN(CC(=O)Nc1ccccc1Sc1ccccc1)Cc1nc2ccccc2c(=O)[nH]1	?	3.5µM*	2%	0.45µM*	0%	i
CSc1nc(-c2ccccc2)nc(NC(=O)c2ccccc2)c1C(C)=O	-9%	-15%	-16%	15%	-14%	i
C/C(=N\NC(=O)c1ccc(Cl)c(Cl)c1)c1ccccn1	?	0.0028µM*	?	0.089µM*	-5%	?
O=C(N/N=C/c1cccs1)c1ccc(-n2cccc2)cc1	9%	11µM*	0%	6.3µM*	-7%	i
COc1ccc(CC(=O)NNC2=Nc3cccc4cccc2c34)cc1	2%	-19%	-38%	8.9µM*	-1%	nt
CNC(=O)c1nn(C)c2c1C(C)(C)Cc1cnc(Nc3ccc(N4CCN(C)CC4)cc3)nc1-2	nt	nt	1.7µM*	nt	nt	nt
C#CCOCCOCCOCCNc1nc(N2CCN(C(=O)[C@H](Cc3cc4ccccc4[nH]3)n3cc([C@@H](N)CC(C)C)nn3)CC2)nc(N2CCN(C(=O)[C@H](Cc3cc4ccccc4[nH]3)n3cc([C@@H](N)CC(C)C)nn3)CC2)n1	-23%	16µM*	6%	?	-2%	i
C/C(=N\NC(=O)CSCc1ccc([N+](=O)[O-])cc1)c1ccccc1O	?	2µM*	18µM*	0.32µM*	-18%	?
CN(C)CCOc1ccc(-c2nc(-c3ccc4c(c3)CCC4=NO)c(-c3ccncc3)[nH]2)cc1	nt	nt	0%	nt	nt	nt
S=c1nc[nH]c2c1sc1nc(-c3ccccc3)c3c(c12)CCCC3	-1%	10µM*	nt	16µM*	-5%	?
Cc1c2cnn(-c3ccccc3)c(=O)c2c(C)n1CC(=O)NCc1ccccc1Br	nt	nt	nt	nt	-20%	nt
CC(C)Cn1c(N)c(C(=O)CSc2ccccc2)c(=O)n(C)c1=O	-2%	-1%	10%	?	0%	i
CC(C)(C)c1ccc(-n2ncc3c2CCCC3NC(=O)CN2CCOC2=O)cc1 (centres undefined)	-8%	13µM*	?	-3%	-6%	i
COc1cc2c(cc1OC)-c1c(oc3cc(O)cc(O)c3c1=O)CO2	nt	20µM*	nt	?	nt	nt
COc1ccc(-c2nc(CN3CCN(c4cc(C)nc(C)c4)CC3)c(C)o2)c2ccccc12	?	-2%	11µM*	2%	-92%	?
c1cncc(CSc2nnc(-c3cccnc3)n2Cc2ccco2)c1	nt	0%	nt	5%	nt	nt
COc1ccccc1CNC(=O)CSc1nn2c(=O)c(C(C)(C)C)nnc2s1	-21%	?	nt	10µM*	-11%	?
COC(=O)[C@@H]1CCCN1C(=O)c1c(OC)cc(=O)n2c1CCN(Cc1cc(OC)ccc1F)CC2	nt	nt	nt	nt	nt	i
Cc1ccc(-c2nn(CC(=O)NCc3cc(-c4nn(C)c(=O)c5ccccc45)ccc3C)c(=O)c3ccccc23)cc1	0%	10%	11µM*	?	3.5µM*	13µM*
Cn1c(N)c(C(C[N+](=O)[O-])c2c(F)cccc2Cl)c(=O)n(C)c1=O (centres undefined)	0%	?	-4%	?	-25%	i
CCOC(=O)N1CCN(CCC(=O)c2ccc(OC)cc2)CC1	11µM*	4%	nt	8%	-100%	?
COc1ccc(C(=O)C2CCN(C(=S)NCCc3ccc(OC)c(OC)c3)CC2)cc1	?	-16%	?	4%	-28%	?
CC(=O)Nc1ccc(C(=O)NC2CCSc3ccccc32)cc1 (centres undefined)	14%	14%	49%	-12%	5%	i
